# Assay results taken from PubChem BioAssay AID2265 (National Center for Advancing Translational Sciences (NCATS), 2010).
# This is one part of the list. Results filed as inconclusive are left out. The source made the active and inactive calls. The call rests on the fitted dose curve; in most records, active means well fitted inhibition curve with a large enough effect; inconclusive means small, poorly fitted or top-dose-only effect; inactive means flat fitted curve, though single readings scatter.
# Target: Luciferin 4-monooxygenase (Photuris pensylvanica) (UniProt Q27757)
# Assay: Secondary assay for Inhibitors of Human Pyruvate Kinase M2 isoform: FLuc Counterscreen
# Conditions: Kinase-Glo firefly luciferase, luminescence, 8 min; series mostly up to 57.5 µM
# Procedure: NIH Chemical Genomics Center [NCGC] Matthew G. Vander Heiden, M.D., Ph.D. [Harvard Medical School, 77 Avenue Louis Pasteur, Boston, MA 02115] MLPCN Grant: 1 R03 MH085679-01 NCGC Assay Overview: Luciferase (Kinase-Glo, Promega Corporation) was assayed for its ability to generate light using ATP and luciferin as substrates. The ATP concentration in the assay (10 uM) was within the linear range of enzyme activity for the assay conditions used. This assay was used as an counter screen for human pyruvate kinase M2 isoform.
# NCGC Assay Protocol Summary: Four uL of substrate mix (final concentration, 50 mM imidazole pH 7.2, 50 mM KCl, 7 mM MgCl2, 10 uM ATP, 0.01% Tween 20, 0.05% BSA) was dispensed into white 1536 well plates. Twenty-three nL of compound was delivered by a pin tool and 2 uL of luciferase detection mix (Kinase-Glo, Promega)) was added. Following 8-minute incubation at ambient temperature, luminescence was measured by a ViewLux (Perkin Elmer) at 5 seconds exposure/plate.
row,Structure (SMILES),outcome
1,Cc1ccc(-c2nc3ccccn3c2Nc2ccc(F)cc2)o1,inactive
2,Cc1ccc(Nc2c(-c3ccc(C)s3)nc3ccccn23)cc1,inactive
